For some assays here: Potency and affinity values are given separately.
Columns and labels:
Parameters in all cases: scale not given: direction of the effect not stated beside the values
[1] = target: Protein translocase subunit SecA (Escherichia coli (strain K12)) (UniProt P10408); assay: Assay to Identify E. coli SecA ATPase Inhibitors; type: functional; conditions: 30 µM
[2] = target: T1, Ubiquitin-activating enzyme e1, putative (Leishmania donovani (strain BPK282A1)) (UniProt E9BSI1); assay: Leishmania donovani Ubiquitin Activating Enzyme (LdE1); type: functional; conditions: 30 µM
T1 sequence (whole entry): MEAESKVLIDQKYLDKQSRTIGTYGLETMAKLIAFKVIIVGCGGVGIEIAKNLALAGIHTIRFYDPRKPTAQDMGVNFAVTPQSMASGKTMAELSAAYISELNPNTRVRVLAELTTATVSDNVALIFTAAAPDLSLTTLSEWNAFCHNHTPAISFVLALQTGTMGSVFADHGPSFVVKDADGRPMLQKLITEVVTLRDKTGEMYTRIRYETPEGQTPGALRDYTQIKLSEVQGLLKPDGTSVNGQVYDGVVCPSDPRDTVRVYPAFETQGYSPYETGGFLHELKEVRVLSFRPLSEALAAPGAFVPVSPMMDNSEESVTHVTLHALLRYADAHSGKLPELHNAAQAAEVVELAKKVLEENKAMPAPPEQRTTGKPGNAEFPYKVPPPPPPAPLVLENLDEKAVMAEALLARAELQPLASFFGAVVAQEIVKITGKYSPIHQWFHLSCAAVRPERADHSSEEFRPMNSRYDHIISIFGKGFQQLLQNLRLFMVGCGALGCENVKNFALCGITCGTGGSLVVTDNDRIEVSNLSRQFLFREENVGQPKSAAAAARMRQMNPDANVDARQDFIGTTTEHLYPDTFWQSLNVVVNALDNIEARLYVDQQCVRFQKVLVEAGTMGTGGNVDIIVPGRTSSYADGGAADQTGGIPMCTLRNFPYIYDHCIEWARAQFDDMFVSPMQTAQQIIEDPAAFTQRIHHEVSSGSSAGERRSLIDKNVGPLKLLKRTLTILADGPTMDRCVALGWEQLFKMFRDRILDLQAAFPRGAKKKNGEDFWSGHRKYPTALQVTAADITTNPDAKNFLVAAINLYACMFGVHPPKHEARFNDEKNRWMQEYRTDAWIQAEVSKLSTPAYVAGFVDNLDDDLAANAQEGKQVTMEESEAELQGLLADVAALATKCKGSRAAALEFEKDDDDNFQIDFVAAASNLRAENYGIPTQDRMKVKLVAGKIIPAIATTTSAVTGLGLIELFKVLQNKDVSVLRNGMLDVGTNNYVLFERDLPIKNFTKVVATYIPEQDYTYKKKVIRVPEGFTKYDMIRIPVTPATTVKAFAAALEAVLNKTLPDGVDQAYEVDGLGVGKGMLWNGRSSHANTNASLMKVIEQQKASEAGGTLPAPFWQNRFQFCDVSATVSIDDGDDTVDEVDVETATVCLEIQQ

[3] = target: AMP-activated protein kinase, AMPK (Homo sapiens) (UniProt P54646+O43741+P54619+Q9UGJ0+Q9Y478+Q13131+Q9UGI9); assay: AMP-dependent Kinase enzyme assay. An in vitro enzyme assay that detects ADP turnover that is directly proportional to AMPK activity. This uses naive AMPK that is activated during the assay with MK-8722; type: functional; conditions: 30 µM
[4] = target: Sialic acid-binding Ig-like lectin 9 (Homo sapiens) (UniProt Q9Y336); assay: Hs-Siglec9 ALPHAscreen SOP 20170721; conditions: 10 µM
Trypanosoma cruzi = assay: Trypanosoma cruzi phosphomannomutase and mannose-1-phosphate guanylyltransferase assay; type: functional; conditions: 10 µM
[5] = target: T2, Arginase-2, mitochondrial (Homo sapiens) (UniProt P78540); assay: in vitro enzyme assay to detect the production of urea directly proportional to the activity of Arginase II; type: functional; conditions: 33.3 µM; further: in the data most compounds retested in dose-response had high values
T2 sequence (whole entry): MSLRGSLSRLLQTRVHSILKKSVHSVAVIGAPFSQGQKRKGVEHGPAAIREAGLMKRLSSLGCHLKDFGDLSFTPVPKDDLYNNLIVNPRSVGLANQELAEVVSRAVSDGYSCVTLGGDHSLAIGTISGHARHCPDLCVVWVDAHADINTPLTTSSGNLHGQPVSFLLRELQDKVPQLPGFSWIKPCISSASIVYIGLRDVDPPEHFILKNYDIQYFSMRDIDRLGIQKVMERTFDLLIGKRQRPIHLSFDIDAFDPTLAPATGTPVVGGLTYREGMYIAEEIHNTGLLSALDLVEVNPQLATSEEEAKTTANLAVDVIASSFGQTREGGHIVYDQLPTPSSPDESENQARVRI

[6] = target: T3, Proteasome subunit beta (Trypanosoma cruzi) (UniProt O96673); assay: Trypanosoma cruzi proteasome chymotrypsin-like activity (TcProtChymo) assay.; further: in the data most compounds retested in dose-response had high values; type: functional; conditions: 9.37 µM
T3 sequence (whole entry): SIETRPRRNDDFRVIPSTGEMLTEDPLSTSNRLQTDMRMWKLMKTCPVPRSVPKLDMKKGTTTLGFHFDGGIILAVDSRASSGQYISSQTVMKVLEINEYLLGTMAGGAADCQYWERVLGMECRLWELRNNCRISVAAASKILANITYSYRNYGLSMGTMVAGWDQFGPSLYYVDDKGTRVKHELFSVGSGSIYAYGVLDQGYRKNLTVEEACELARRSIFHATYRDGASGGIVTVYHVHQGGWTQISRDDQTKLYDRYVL

Homo sapiens = species: Homo sapiens; assay: To identify inhibition of the IFN signalling (Jak-Stat) pathway via expression of an eGFP reporter gene under the control of an IFN-stimulated response element (ISRE) containing MxA promoter.; type: functional; conditions: 30 µM
[7] = target: T4, Tyrosyl-tRNA synthetase, putative (Trypanosoma cruzi (strain CL Brener)) (UniProt Q4DSP6); assay: Trypanosoma cruzi tyrosyl tRNA synthetase (TcYRS) _High Tyrosine SOP; type: functional; conditions: 30 µM; further: in the data most compounds retested in dose-response had high values
T4 sequence (whole entry): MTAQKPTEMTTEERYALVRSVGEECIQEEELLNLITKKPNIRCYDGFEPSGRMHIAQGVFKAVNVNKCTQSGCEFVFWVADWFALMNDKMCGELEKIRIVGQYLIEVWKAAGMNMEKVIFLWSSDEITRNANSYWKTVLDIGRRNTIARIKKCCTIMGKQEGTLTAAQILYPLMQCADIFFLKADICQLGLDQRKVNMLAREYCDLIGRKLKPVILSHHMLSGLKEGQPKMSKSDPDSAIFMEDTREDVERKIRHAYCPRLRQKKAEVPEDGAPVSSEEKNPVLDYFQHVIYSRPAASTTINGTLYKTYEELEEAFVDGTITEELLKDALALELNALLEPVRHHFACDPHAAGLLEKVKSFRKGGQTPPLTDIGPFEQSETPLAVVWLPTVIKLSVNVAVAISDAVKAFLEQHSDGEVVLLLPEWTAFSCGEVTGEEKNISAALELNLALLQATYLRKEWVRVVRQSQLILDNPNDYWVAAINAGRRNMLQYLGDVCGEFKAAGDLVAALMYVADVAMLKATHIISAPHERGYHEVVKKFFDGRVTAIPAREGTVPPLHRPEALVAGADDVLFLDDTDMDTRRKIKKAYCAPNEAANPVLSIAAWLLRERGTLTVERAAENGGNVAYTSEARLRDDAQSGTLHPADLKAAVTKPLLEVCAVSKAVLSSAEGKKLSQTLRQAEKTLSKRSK

[8] = target: T4, Tyrosyl-tRNA synthetase, putative (Trypanosoma cruzi (strain CL Brener)); assay: Trypanosoma cruzi tyrosyl tRNA synthetase (TcYRS) SOP; type: functional; conditions: 30 µM
[9] = target: Chromo domain-containing protein 1 (Saccharomyces cerevisiae (strain ATCC 204508 / S288c) (Baker's yeast)) (UniProt P32657); assay: ScCHD-1 Enzyme Inhibition Assay; type: functional; conditions: 30 µM; further: in the data most compounds retested in dose-response had high values
Chain of Chromo domain-containing protein 1 (Saccharomyces cerevisiae (strain ATCC 204508 / S288c) (Baker's yeast)) (P32657 whole entry, the tested form may be a part): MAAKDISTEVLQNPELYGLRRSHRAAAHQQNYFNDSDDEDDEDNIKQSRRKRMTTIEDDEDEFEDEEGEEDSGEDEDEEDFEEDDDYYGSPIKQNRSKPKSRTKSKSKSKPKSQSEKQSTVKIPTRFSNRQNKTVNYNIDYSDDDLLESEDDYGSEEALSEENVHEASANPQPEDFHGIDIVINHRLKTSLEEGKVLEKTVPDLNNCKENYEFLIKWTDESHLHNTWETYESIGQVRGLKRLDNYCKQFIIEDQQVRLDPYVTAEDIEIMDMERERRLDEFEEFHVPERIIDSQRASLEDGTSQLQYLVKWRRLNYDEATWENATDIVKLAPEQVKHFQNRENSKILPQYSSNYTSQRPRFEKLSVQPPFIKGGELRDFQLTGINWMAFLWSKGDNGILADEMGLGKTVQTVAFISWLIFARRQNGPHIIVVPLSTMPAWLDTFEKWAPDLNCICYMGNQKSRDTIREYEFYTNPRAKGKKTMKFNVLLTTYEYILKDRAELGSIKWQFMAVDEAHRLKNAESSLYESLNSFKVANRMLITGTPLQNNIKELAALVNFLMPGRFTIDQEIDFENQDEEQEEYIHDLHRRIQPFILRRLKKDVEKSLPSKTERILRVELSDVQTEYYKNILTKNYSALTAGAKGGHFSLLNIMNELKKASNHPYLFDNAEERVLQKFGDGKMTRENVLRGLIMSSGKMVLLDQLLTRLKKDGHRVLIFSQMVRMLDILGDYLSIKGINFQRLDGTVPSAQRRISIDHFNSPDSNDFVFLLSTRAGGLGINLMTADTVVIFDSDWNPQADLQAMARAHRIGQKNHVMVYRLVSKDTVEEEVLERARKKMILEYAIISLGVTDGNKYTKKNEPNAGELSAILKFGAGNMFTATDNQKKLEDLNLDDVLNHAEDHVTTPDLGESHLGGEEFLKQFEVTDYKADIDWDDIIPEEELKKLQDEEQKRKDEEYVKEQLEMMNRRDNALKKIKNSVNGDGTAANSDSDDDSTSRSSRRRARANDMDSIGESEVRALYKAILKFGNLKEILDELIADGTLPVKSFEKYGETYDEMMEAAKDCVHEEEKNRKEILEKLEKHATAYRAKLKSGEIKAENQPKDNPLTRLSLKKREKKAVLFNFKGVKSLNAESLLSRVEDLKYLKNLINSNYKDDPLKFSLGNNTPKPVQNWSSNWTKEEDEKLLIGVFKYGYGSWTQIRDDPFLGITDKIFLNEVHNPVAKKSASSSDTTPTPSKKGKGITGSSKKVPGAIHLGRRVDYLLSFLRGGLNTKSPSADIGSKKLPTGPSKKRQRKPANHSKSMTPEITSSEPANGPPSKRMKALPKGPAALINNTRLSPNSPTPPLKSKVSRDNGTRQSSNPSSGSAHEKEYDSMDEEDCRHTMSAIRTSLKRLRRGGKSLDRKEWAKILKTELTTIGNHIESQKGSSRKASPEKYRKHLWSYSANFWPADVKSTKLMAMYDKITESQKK

Chain of Sialic acid-binding Ig-like lectin 9 (Homo sapiens) (Q9Y336 whole entry): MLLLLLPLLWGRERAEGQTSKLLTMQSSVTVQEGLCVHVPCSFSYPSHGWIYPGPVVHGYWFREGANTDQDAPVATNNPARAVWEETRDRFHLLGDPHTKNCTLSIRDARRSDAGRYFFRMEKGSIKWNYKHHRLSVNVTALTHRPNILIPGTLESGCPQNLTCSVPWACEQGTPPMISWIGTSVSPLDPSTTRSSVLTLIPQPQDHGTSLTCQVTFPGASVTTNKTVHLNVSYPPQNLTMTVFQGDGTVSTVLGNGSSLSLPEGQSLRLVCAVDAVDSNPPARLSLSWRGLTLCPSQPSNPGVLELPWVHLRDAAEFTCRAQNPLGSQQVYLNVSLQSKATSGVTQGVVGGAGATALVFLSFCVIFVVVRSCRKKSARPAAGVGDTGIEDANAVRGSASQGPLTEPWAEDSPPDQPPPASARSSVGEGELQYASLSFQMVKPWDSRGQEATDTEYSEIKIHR
Chain of Protein translocase subunit SecA (Escherichia coli (strain K12)) (P10408 whole entry): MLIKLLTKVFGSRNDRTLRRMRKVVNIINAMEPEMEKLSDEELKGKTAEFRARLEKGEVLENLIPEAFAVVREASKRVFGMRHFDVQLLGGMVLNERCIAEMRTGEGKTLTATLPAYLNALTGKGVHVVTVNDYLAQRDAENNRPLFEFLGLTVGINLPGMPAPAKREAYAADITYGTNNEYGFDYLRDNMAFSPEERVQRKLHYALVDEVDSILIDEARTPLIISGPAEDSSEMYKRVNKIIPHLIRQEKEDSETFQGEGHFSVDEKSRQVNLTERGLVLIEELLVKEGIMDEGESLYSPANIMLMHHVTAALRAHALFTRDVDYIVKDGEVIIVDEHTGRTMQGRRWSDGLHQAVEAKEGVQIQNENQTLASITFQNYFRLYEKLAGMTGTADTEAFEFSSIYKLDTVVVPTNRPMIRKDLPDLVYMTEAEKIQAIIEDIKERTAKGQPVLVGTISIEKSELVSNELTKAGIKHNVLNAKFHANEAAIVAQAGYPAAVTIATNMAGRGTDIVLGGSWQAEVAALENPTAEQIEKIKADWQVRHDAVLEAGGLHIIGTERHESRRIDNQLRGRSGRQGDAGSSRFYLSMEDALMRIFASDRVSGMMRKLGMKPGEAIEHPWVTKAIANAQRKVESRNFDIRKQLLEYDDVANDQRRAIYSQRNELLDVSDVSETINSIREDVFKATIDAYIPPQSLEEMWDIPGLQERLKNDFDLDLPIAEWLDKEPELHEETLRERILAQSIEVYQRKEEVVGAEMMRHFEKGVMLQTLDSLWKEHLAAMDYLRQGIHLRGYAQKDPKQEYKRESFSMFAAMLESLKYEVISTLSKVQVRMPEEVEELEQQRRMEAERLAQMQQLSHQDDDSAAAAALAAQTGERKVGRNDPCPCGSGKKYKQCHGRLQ

SMILES	Percent Effect [1]	Percent Effect [2]	Percent Effect [3]	Percent Effect [4]	Percent Effect (Trypanosoma cruzi)	Percent Effect [5]	Percent Effect [6]	Percent Effect (Homo sapiens)	Percent Effect [7]	Percent Effect [8]	Percent Effect [9]
Cc1cc(-c2cnc(N3CCNC(=O)C3)nc2-c2cccnc2C)on1	-2.87%	8%	5.98%	8.08%	1.97%	-2.1%	7.49%	1.83%	5.32%	11.5%	-10.5%
COCC(=O)N1CC[C@H]2C[C@H](C)O[C@@H]2C1	-3.06%	13.3%	4.66%	-5.49%	4.53%	-2.56%	17.4%	-11.4%	7.45%	14.1%	-3.21%
Cc1ccc(NC2CCN(C(=O)c3ccsc3)CC2)nn1	-9.11%	10.4%	-1.87%	1.46%	-6.37%	-1.07%	5.57%	30%	6.8%	9.76%	-2%
CC(C)N(C)CC(=O)NC1CCc2nccn2C1 (configuration not stated)	-0.518%	-5.33%	4.88%	-4.8%	-4.38%	-5.21%	3.14%	31.6%	-2.73%	-6.17%	2.61%
CCc1n[nH]c(C2CN(Cc3nnc(C4CC4)n3C)CCO2)n1 (configuration not stated)	0.518%	20.8%	-9.24%	-6.88%	-1.08%	3.16%	12.7%	30.4%	2.86%	9.41%	-17.9%
CN(C)C(=O)CNC(=O)c1ccc(Cl)cc1F	-6.12%	21.1%	-0.479%	-6.12%	3.99%	-65.1%	13.7%	15.7%	6.38%	-28.6%	-15.3%
CC1CN(C(=O)NCCCn2cncn2)CCO1 (configuration not stated)	-2.77%	7.89%	1.46%	3.56%	-2.82%	5.75%	2.84%	-1.05%	5.39%	7.32%	-1.67%
CCc1nc(CN2CCCN(c3nccs3)CC2)no1	-2.88%	15.6%	-3.3%	-7.59%	-3.93%	1.78%	12.5%	26.3%	3.88%	9.76%	-8.02%
O=C(CN1CCCCCCC1=O)NCc1ccccn1	-1.09%	5.48%	-2.69%	1.29%	2.78%	2.4%	1.46%	0.819%	5.21%	11.1%	-5.16%
Cc1nc(CN2CCc3nn(C(C)C)c(=O)cc3C2)oc1C	-3.86%	-2.63%	-91.7%	5.18%	-3.83%	6.83%	10.4%	-4.72%	-3.45%	-8.64%	2.02%
CCn1cc(NC(=O)C2CCN(CC(=O)N3CCOCC3)CC2)cn1	-3.94%	10.5%	-3.09%	3.27%	-4.01%	1.8%	3.98%	3.5%	2.46%	11.1%	4.1%
Cc1cnccc1CN1C[C@@H](O)[C@H](Oc2cccc(F)c2)C1	-3.16%	1.35%	10%	2.32%	3.36%	0.696%	4.37%	16.3%	0%	1.3%	-22.9%
CCn1nc(C)c(CNC(=O)c2cn(CC3CCCO3)nn2)c1C (configuration not stated)	-6.8%	0%	-1.16%	7.76%	2.24%	2.08%	2.27%	6.98%	6.01%	11.1%	-0.117%
O=C([C@H]1C[C@H]2OCC[C@H]2N(C(=O)C2CCOCC2)C1)N1CCCCO1	-5.69%	13.3%	-3.93%	1.16%	1.93%	-50.4%	2.73%	-17.9%	9.38%	22.5%	-6.17%
CC(C)C(=O)NCc1cccc(N2CCCCC2=O)c1	-6.2%	18.2%	-3.27%	-10.4%	5.78%	1.05%	11.7%	0.702%	3.81%	21.2%	-12.3%
COCCN1CCC2(CCN(Cc3nccs3)CC2)C1=O	-1.23%	-2.67%	-1.24%	5.18%	-5.79%	-11.7%	2.91%	-7.71%	6.25%	2.5%	0.122%
CC(C)c1noc(CN(Cc2ccccc2F)C2CC2)n1	-1.22%	15.6%	-0.613%	8.23%	3.64%	-75.9%	22.5%	10.9%	7.53%	18.5%	-1.83%
CC(=O)Nc1nc(C2CCN(CC(N)=O)CC2)cs1	-1.36%	-6.76%	6.42%	5.54%	-4.35%	3.48%	-3.9%	5.69%	0%	-3.9%	11%
Cc1nn(C)c(N2CCOCC2)c1CNCc1ccnc(N(C)C)c1	-1.81%	10.4%	-5.9%	-0.165%	-2.64%	0.21%	10.6%	25.3%	3.81%	14.1%	-2.85%
O=C(NCC1CCOCC1)[C@H]1C[C@@H]2CCN(Cc3ccncc3)C[C@@H]2O1	-1.48%	-2.67%	-3.45%	1.78%	3.28%	-1.25%	14%	-16.5%	1.04%	7.5%	-5.98%
COCC1CN(Cc2cc(C)on2)Cc2cn(C)nc21 (configuration not stated)	-1.68%	8%	1.48%	12.2%	-0.965%	-24.2%	9.06%	-11%	6.25%	10%	-4.54%
Cc1cn2c(n1)CCC(NC(=O)c1cc(C(C)C)no1)C2 (configuration not stated)	-4.48%	10.4%	2.99%	6.7%	1.67%	1.05%	4.93%	3.25%	6.67%	14.1%	-23%

Source: ChEMBL document CHEMBL3988442, “University of Dundee, Small-Polar-MMV Screening Library” (2021)
